Holding throughout (assay): log2 fold change, soluble protein after heating vs DMSO (PISA); higher = thermal stabilisation; K562 cells, 10 uM, 30 min; active = over 0.2 and 3.5 SD of the protein, either way, in both replicates (recomputed)
Compound in assay [1]: CC[C@@H]1C(=O)N(C)c2cnc(Nc3ccc(C(=O)NC4CCN(C)CC4)cc3OC)nc2N1C1CCCC1
The essentials: (§1)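 Thermal stability values are relative to control samples and come from duplicates. They are expressed as log2 fold changes. For measurement, K562 cells (2×10^6 cells/mL) received 10 μM compound for 30 min, and aliquots were heated for 3 min over 48°C-58°C, pooled, and extracted at 4°C in PBS with 0.5% NP-40. Soluble protein, the supernatant after 21,000xg for 90 min, was quantified by TMTpro 16plex LC-MS/MS with equalised channel sums.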

Compound in a further assay: CC[C@@H]1C(=O)N(C)c2cnc(Nc3ccc(C(=O)N[C@H]4CC[C@H](N5CCN(CC6CC6)CC5)CC4)cc3OC)nc2N1C(C)C [volasertib]
The essentials: as §1

Compound in assay [2]: CC[C@H](C)N1C=C(C2=C(C=C(C=C21)C3=CN=C(C=C3)N4CCNCC4)C(=O)NCC5=C(C=C(NC5=O)C)C)C
The gist of the method: as §1

Compound in a further assay: CC[C@H](C)[C@@H](C(=O)N[C@@H]([C@@H](C)O)C(=O)N[C@@H](CC(C)C)C(=O)[C@]1(CO1)C)NC(=O)[C@H]([C@@H](C)CC)N(C)C(=O)C [epoxomicin]
The essentials: as §1

Compound in assay [3]: CCn1c(C(=O)N(C2CC2)C2CC2)cc2c3c(ncn3C)c(Nc3cc(C)n(C)n3)nc21
The gist of the method:
as §1

Compound in assay [4]: CCn1cc(-c2ccnc3[nH]c(-c4cccc(CN(C)C)c4)cc23)c(-c2ccc(NC(=O)N(C)C)cc2)n1
The essentials:
as §1

Compound in assay [5]: CN(C)CC(=O)Nc1ccc2[nH]c(=O)c3ccccc3c2c1
The essentials:
as §1

Compound in a further assay: CN(CCOC1=CC=C(C=C1)C[C@H]2C(=O)NC(=O)S2)C3=CC=CC=N3 (racemic) [rosiglitazone]
The gist of the method: as §1

Compound in assay [6]: CN1C2=C(C3=C1C(=O)N(N=C3)CC4=CC(=CC=C4)N)SC(=C2)S(=O)C
The essentials: as §1

Compound in assay [7]: CN1CCC(CNc2ccc3ncc(-c4cccc(OC(F)(F)F)c4)n3n2)CC1
The gist of the method:
as §1

Of roughly 7,900 targets only a part is listed; those with a hit were picked by preference. About 0.6% of all pairs of compound and target were hits. Unmarked numbers belong to inactive results.

Chain of UniProt O94829 (O94829 whole entry, looked up): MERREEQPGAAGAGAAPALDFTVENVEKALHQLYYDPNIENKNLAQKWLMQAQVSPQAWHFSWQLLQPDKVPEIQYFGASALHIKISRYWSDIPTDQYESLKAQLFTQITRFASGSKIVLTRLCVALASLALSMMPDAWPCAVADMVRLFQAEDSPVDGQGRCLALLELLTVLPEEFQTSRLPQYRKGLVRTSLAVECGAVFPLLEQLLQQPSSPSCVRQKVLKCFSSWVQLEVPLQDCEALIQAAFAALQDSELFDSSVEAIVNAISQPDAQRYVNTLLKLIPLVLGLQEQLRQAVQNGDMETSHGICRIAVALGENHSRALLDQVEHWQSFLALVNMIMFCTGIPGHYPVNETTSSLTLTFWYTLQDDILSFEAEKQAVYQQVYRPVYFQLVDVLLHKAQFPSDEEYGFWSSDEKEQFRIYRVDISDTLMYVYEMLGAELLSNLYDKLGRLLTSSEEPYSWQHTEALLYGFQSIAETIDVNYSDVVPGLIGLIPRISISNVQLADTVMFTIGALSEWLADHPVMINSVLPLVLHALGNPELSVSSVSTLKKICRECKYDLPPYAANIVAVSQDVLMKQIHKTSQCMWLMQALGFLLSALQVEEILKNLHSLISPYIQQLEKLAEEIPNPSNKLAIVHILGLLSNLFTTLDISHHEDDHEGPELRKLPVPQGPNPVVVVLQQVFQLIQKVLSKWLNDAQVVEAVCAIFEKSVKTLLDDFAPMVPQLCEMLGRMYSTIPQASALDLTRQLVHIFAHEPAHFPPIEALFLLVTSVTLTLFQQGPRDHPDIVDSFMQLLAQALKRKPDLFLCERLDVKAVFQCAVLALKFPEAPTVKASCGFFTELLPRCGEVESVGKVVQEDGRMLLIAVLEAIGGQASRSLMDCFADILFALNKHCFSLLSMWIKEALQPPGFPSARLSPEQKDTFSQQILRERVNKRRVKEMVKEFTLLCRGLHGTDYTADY
Chain of UniProt O95819 (O95819 whole entry, looked up): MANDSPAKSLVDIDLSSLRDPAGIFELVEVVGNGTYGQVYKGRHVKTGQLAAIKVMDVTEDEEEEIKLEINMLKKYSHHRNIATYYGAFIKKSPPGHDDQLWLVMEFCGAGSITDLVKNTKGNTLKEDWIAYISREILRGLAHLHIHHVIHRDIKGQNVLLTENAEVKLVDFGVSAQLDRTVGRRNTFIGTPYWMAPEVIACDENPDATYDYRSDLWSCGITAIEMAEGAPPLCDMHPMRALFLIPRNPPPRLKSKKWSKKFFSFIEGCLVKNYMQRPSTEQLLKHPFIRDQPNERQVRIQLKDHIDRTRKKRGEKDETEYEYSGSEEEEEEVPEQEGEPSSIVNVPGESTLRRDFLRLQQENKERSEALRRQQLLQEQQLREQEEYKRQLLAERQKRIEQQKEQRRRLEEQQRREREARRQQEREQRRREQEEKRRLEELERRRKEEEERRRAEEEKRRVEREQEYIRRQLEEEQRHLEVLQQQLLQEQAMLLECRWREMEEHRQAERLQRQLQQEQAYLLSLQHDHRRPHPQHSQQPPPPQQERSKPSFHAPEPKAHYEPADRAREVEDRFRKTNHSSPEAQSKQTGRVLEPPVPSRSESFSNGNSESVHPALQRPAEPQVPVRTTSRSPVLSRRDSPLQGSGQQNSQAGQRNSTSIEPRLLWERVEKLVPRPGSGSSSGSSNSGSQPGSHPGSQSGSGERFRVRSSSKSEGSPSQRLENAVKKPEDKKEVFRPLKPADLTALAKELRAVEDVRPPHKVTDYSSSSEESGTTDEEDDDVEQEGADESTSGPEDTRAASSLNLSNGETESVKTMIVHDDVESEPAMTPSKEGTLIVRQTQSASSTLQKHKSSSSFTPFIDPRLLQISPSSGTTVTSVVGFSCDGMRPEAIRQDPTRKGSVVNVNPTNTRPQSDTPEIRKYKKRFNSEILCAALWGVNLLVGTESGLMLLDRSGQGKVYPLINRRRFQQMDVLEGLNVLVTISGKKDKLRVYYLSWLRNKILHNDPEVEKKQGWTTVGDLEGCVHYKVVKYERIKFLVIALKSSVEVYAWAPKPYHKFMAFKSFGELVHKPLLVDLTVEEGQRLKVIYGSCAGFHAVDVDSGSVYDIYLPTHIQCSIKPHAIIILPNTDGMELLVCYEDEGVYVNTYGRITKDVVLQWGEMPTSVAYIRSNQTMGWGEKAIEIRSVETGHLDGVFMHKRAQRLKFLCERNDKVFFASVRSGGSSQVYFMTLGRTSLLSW
Chain of UniProt Q9UI26 (Q9UI26 whole entry, looked up): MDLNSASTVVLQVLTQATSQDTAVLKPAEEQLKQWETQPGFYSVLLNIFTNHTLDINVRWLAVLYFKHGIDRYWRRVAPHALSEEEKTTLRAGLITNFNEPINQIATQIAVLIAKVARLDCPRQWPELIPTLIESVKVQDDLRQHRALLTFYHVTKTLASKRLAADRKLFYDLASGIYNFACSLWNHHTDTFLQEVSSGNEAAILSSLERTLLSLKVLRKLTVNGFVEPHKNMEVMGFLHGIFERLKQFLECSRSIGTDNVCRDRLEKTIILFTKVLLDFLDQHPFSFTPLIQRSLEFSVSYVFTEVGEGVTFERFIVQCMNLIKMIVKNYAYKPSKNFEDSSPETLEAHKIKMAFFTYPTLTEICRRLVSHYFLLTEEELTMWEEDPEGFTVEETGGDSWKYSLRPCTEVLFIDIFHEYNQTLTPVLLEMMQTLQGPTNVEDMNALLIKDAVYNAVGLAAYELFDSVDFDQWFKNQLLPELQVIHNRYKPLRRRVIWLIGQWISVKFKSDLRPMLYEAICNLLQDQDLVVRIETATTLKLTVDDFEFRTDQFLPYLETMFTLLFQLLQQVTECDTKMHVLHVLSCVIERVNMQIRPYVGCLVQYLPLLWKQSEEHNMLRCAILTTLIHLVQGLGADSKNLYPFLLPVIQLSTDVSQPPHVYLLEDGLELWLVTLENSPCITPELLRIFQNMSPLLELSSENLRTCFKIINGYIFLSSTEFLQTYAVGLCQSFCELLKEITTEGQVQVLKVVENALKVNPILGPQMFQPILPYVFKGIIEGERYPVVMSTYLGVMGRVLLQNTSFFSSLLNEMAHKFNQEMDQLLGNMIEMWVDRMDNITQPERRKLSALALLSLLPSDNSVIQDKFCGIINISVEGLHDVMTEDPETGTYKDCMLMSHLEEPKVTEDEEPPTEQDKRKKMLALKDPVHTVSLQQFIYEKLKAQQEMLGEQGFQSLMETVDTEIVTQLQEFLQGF
Chain of UniProt Q86WA8 (Q86WA8 whole entry, looked up): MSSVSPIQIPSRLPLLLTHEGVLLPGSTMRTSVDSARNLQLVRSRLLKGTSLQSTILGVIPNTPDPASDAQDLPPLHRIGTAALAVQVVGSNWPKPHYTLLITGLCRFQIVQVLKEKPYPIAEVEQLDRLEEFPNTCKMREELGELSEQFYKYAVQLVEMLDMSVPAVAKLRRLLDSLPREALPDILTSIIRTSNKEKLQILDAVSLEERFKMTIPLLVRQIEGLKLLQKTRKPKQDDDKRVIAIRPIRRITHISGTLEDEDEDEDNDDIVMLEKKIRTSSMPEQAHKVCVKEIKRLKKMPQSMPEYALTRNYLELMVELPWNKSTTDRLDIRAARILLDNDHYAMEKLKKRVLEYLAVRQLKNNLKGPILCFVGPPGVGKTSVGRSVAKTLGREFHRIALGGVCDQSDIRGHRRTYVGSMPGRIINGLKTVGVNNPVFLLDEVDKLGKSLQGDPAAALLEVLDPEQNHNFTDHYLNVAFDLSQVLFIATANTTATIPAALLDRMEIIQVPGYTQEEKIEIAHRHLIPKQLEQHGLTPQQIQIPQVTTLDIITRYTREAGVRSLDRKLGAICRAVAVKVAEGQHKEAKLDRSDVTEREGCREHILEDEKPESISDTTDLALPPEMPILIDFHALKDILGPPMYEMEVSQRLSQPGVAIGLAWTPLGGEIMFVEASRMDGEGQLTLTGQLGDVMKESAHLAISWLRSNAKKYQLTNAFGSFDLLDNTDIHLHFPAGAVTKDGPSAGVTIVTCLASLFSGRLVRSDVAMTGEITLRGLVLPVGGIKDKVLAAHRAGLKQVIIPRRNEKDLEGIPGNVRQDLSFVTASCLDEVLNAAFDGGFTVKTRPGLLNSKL
Chain of UniProt P23368 (P23368 whole entry, looked up): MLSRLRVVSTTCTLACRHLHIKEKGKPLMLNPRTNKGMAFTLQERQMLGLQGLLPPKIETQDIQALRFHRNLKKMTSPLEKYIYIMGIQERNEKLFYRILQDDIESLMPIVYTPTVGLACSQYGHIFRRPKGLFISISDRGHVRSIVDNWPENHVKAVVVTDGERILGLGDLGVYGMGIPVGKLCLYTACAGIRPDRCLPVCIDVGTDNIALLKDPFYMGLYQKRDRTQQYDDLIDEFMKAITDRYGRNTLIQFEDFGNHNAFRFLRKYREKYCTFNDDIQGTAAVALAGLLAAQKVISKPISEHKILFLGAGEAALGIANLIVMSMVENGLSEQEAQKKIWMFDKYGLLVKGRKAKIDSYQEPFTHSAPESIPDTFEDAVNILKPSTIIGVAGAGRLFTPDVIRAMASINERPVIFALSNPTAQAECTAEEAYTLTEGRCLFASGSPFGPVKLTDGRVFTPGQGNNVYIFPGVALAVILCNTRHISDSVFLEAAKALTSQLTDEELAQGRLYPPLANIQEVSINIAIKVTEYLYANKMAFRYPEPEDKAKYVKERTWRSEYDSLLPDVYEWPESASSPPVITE
Chain of UniProt P01116 (P01116 whole entry, looked up): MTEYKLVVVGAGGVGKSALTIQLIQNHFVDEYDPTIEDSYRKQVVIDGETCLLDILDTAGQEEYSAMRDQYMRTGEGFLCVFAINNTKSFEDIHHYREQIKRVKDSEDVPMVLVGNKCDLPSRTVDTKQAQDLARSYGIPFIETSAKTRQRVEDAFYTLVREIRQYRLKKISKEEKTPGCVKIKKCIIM
Chain of UniProt O95372 (O95372 whole entry, looked up): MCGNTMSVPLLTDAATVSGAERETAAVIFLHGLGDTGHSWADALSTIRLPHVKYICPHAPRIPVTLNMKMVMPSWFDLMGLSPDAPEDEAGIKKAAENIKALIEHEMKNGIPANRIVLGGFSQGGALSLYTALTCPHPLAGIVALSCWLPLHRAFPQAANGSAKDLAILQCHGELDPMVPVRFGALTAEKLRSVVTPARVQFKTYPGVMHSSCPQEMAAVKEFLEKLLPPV

For LYPLA2 (UniProt O95372), the log2 fold change in assay [1] is 0.049; with volasertib, -0.033; in [2], 0.018; with epoxomicin, 0.521 (active); in assay [3] it was 0.025; in assay [4], -0.05. Also, the log2 fold change was 0.108 in assay [5], -0.021 with rosiglitazone, -0.053 in assay [6] and 0.098 in assay [7].
For the target IPO11 isoform 2 (UniProt Q9UI26), the log2 fold change in [1] was -0.104; with volasertib, -0.3 (active); in assay [2] it was -0.004; with epoxomicin it was 0.066; in [3], -0.01; in assay [4] it was -0.068. In addition, the log2 fold change in [5] was 0.028; with rosiglitazone it was -0.002; in assay [6] it was -0.082; in assay [7], -0.016.
Take KRAS isoform 2 (UniProt P01116): the log2 fold change in assay [1] was 0.08; with volasertib, 0.026; in [2], -0.047; with epoxomicin, 0.027; in assay [3], -0.007; in assay [4], -0.073. Further, the log2 fold change in assay [5] was 0; with rosiglitazone it was 0.038; in assay [6], 0.062; in assay [7], 0.141.
In the case of LMBRD2 (UniProt Q68DH5), the log2 fold change in assay [1] was -0.063; in the assay with volasertib, -0.042; in assay [2], -0.012; with epoxomicin it was 0.081; in assay [3], -0.007; in assay [4] it was -0.018. The log2 fold change is 0.002 in [5], -0.023 with rosiglitazone, -0.008 in assay [6] and -0.362 (active) in assay [7].
Regarding MAP4K4 isoform 3 (UniProt O95819), the log2 fold change in [1] is -0.082; in the assay with volasertib, -0.316 (active); in [2] it was 0.011; with epoxomicin, 0.047; in assay [3], 0.017; in assay [4], -0.184. Further, the log2 fold change in [5] was 0.012; in the assay with rosiglitazone it was 0.058; in [6], 0.001; in assay [7] it was -0.299 (active).
Turning to MICOS13 (UniProt Q5XKP0), the log2 fold change was -0.132 in [1]; -0.181 with volasertib; 0.025 in assay [2]; 0.023 with epoxomicin; -0.023 in [3]; -0.043 in [4]. For the same target, the log2 fold change in assay [5] is 0.026; with rosiglitazone, 0.011; in assay [6] it was -0.044; in assay [7] it was -0.579 (active).
Take IPO9 (UniProt Q96P70): the log2 fold change in assay [1] is -0.227 (active); with volasertib, -0.611 (active); in [2], -0.003; with epoxomicin, -0.031; in assay [3] it was 0.03; in assay [4] it was 0.034. For the same target, the log2 fold change in assay [5] was 0.009; with rosiglitazone it was 0.018; in assay [6] it was -0.007; in assay [7], -0.077.
As for LUC7L (UniProt Q9NQ29), the log2 fold change in [1] is 0.006; with volasertib it was -0.005; in assay [2] it was 0.005; with epoxomicin, -0.052; in assay [3], 0.048; in assay [4], 0.01. The log2 fold change in assay [5] was -0.043; in the assay with rosiglitazone, -0.003; in assay [6] it was 0.108; in assay [7], 0.052.
As for MAPK9 (UniProt P45984), the log2 fold change in assay [1] was -0.055; with volasertib, -0.087; in assay [2], 0.006; in the assay with epoxomicin it was -0.005; in [3] it was -0.004; in assay [4], 0.03. Further, the log2 fold change in [5] was 0; with rosiglitazone, 0.04; in assay [6], -0.038; in [7], -0.071.
As to IPO13 (UniProt O94829), the log2 fold change in [1] is -0.367 (active); with volasertib, -0.291 (active); in assay [2] it was -0.081; with epoxomicin it was 0.048; in assay [3] it was 0.015; in assay [4], -0.084. Further, the log2 fold change in assay [5] was -0.013; with rosiglitazone, 0.072; in assay [6], 0.048; in [7] it was -0.333 (active).
In the case of KDM5D isoform 3 (UniProt Q9BY66), the log2 fold change in assay [1] was -0.305; with volasertib, -0.404; in assay [2] it was 0.032; in the assay with epoxomicin, 0.163; in [3] it was -0.01; in assay [4] it was 0.034. The log2 fold change in assay [5] is 0.223; with rosiglitazone, 0.108; in assay [6], -0.14; in [7], -0.059.
KCTD10 (UniProt Q9H3F6): the log2 fold change was 0.046 in assay [1]; 0.022 with volasertib; 0.055 in [2]; -0.019 in the assay with epoxomicin; 0 in [3]; -0.01 in assay [4]. The log2 fold change in assay [5] is 0.023; in the assay with rosiglitazone, 0.04; in assay [6] it was 0.003; in assay [7], 0.257 (active).
For LONP2 (UniProt Q86WA8), the log2 fold change in [1] is 0.141; in the assay with volasertib it was 0.16; in assay [2], 0.063; with epoxomicin it was 0.336; in [3], -0.032; in assay [4] it was 0.034. The log2 fold change in assay [5] is -0.106; with rosiglitazone, 0.05; in assay [6], 0.054; in assay [7], 0.17.
With LMNB2 (UniProt Q03252), the log2 fold change in assay [1] is 0.027; with volasertib, -0.077; in assay [2], 0.024; with epoxomicin, 0.028; in assay [3], -0.061; in assay [4], 0.043. For the same target, the log2 fold change in assay [5] was -0.033; in the assay with rosiglitazone it was -0.005; in [6] it was -0.01; in assay [7] it was 0.014.
On to ME2 (UniProt P23368), for which the log2 fold change in assay [1] is 0.164; with volasertib, 0.445 (active); in [2], 0.006; with epoxomicin, 0.108; in assay [3] it was -0.012; in assay [4], -0.015. The log2 fold change in assay [5] is -0.002; in the assay with rosiglitazone, 0.016; in assay [6], -0.02; in assay [7] it was 0.145.
